# Most compounds without a hit are left out; they make up all but 7.9% or so of the library.
# HT1080NT lethal = qHTS for induction of synthetic lethality in tumor cells producing 2HG: qHTS for the HT-1080-NT fibrosarcoma cell line | 360,000 compounds, 1.6% hits | Potency, µM (highest dose often 46.1 µM), inactives show at the highest dose activity, negative = less viability, most hits filed as cytotoxic | HT-1080-NT fibrosarcoma viability, CellTiter-Glo ATP luminescence, 48 h | AID 686970, 2013;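 further: NT is the 2HG producing partner of a matched IDH1 knockdown line; 0% = DMSO-treated cells and -100% = media-only wells without cells; nearly all actives have a fitted effect of over 55% in size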
#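 Viability of the 2HG-overproducing fibrosarcoma line after 48 hours of compound exposure at 37 degrees C was determined by luminescence with CellTiter-Glo, and concentration-effect curves were then fitted and categorized.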
# SW480 rerep = A quantitative high throughput screen for small molecules that induce DNA re-replication in SW480 colon adenocarcinoma cells; Potency, µM (highest dose often 46.1 µM), for the others: at the highest dose re-replication activation, hits mostly activators; 340,000 compounds, 1.8% hits; SW480 DNA re-replication, Hoechst DNA content imaging, 48 h; further: % of control where 0% means no effect; nearly all actives have a fitted effect of over 55% in size
#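 Compounds, transferred as 23 nL by pin tool, were incubated with cells for 48 hr; DNA content per nucleus was then quantified by Hoechst staining and fluorescence plate imaging.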
# KB-V1 MDR tox = qHTS assay for MDR1-selective chemotherapeutics: Primary screen using the drug-selected MDR subline cells KB-V1; KB-V1 MDR cells viability, CellTiter-Glo, 72 h; Potency, µM (doses to about 46.1 µM), usual class: cytotoxic; 400,000 compounds, 3.4% hits; further: on the % scale 0 is the no-effect control and ±100 the full control effect; nearly all actives have a fitted effect of over 60% in size
#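 Readout: CellTiter-Glo luminescence, 10 min after addition. Cells: KB-V1 MDR subline, 72 h at 37 degrees C with compound. Analysis: corrected, normalized data fitted to concentration-effect curves.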
# HT1080 IDH1KD tx = qHTS for induction of synthetic lethality in tumor cells producing 2HG: qHTS for the HT-1080-IDH1KD cell line; Potency, µM (titrated, usually from 46.1 µM), without a hit: at the highest dose activity, negative = toxicity, usual class: cytotoxic; 360,000 compounds, 2% hits; HT-1080 IDH1 knockdown viability, ATP luminescence, 48 h; AID 686971, 2013;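 further: 0% = DMSO wells and -100% = cell-free medium wells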
#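 Assay cells: HT-1080 with IDH1 knockdown, 750 per well, RPMI/5% FBS. Exposure: 48 h at 37 °C following 2 h pre-incubation. Read: CellTiter-Glo luminescence; fitted concentration-response, curve class assigned.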
# KB-3-1 tox = qHTS assay for MDR1-selective chemotherapeutics: Primary screen using the parental adenocarcinoma cell KB-3-1 | Potency, µM (highest dose often 46.1 µM), most hits filed as cytotoxic | 400,000 compounds, 1.4% hits | KB-3-1 viability, CellTiter-Glo ATP luminescence, 72 h; further: on the % scale 0 is the no-effect control and ±100 the full control effect; nearly all actives have a fitted effect of over 60% in size
#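 72 h, 37 °C compound treatment of KB-3-1 parental cells; CellTiter-Glo added, 10 min, luminescence read. Data corrected against DMSO-only plates and normalized before curve fitting.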
# MCF10A rereplic = A quantitative high throughput screen for small molecules that induce DNA re-replication in MCF 10a normal breast cells; Potency, µM (highest dose often 46.1 µM), for inactives: at the top dose activity, positive = re-replication, usual class: activators; AID 624296, 2012; MCF 10A DNA re-replication, Hoechst nuclear intensity, 48 h; 350,000 compounds, 2.9% hits; further: % of control where 0% means no effect; nearly all actives have a fitted effect of over 50% in size
# Starred values were filed as active, the others as inactive; i = inactive; ? = inconclusive; / = not tested or not shown; [ ] = remark or other dose. The call rests on the fitted dose curve; in most records, active means well fitted curve in the direction sought with a large enough effect; inconclusive means small, poorly fitted or top-dose-only effect, or another doubt; inactive means no such curve, though single readings can be large; an effect the other way counts as inactive or inconclusive. Potency means the concentration at half of the fitted maximal effect.
SMILES,HT1080NT lethal,SW480 rerep,KB-V1 MDR tox,HT1080 IDH1KD tx,KB-3-1 tox,MCF10A rereplic
CCOC(=O)c1cccc(NC(=O)CN(c2ccc(OC)cc2)S(=O)(=O)c2c(C)noc2C)c1,1%,-2%,9.2µM*,2%,i,21%
O=C(CSc1nnc(-c2ccc(Cl)cc2)n1Cc1ccco1)Nc1ccc2c(c1)OCCO2,-23%,1%,4.1µM*,?,i,?
CCOc1ccc(CN(C)C(=O)[C@H](Cc2ccccc2)NC(=O)OCc2ccccc2)cc1OC,-1%,12%,10µM*,-21%,?,?
CCOC(=O)CN(C(=O)COc1nc(C)cc(C)c1C#N)c1cccc(Cl)c1,-6%,-89%,?,-6%,i,2%
CC(=O)N1CCc2c(sc(NC(=O)CCS(=O)(=O)c3ccccc3)c2C(N)=O)C1,3%,21µM*,i,-1%,?,?
CN(C)S(=O)(=O)N1CCC(Oc2ccc(C(=O)N3C[C@H]4CC[C@H]3C4)cc2)CC1,?,-14%,/,-18%,/,-3%
CCOC(=O)c1cccc(C(=O)Oc2ccccc2)n1,9%,0%,i,-3%,i,21µM*
Cc1ccc2c(CN(C)Cc3ccccc3)cc(=O)oc2c1,?,/,i,-22%,i,/
CN(C)C(CNC(=O)c1ccc(C(=O)c2ccccc2)cc1)c1ccccc1 (stereo not given),-28%,71%,i,-17%,i,?
CN1CCN(c2ccc(NC(=O)Cc3ccccc3)cc2)CC1,9%,0%,i,0%,i,18%
O=c1c2ccccc2nc(/C=C/c2ccc([N+](=O)[O-])o2)n1CCCO,2.9µM*,4.5µM*,?,2.9µM*,5.8µM*,4.5µM*
COc1ccc(-c2oc3cccnc3c2C#CC2(O)CCCCC2)cc1,?,27%,i,?,i,18µM*
CCOc1ccc(NCc2nnc(SCc3ccccc3Cl)n2-c2ccccc2)cc1,?,20%,21µM*,?,i,?
COCCn1c(SCc2ccccc2F)nc2ccccc2c1=O,-2%,-133%,i,1%,i,-2%
O=C(NC(=S)NCCN1CCOCC1)c1ccccc1Br,11%,1%,i,25%,i,1%
c1cc(-c2ccncc2)ccn1,/,0.52µM*,i,/,i,-6%
CCN(Cc1ccccc1)C(=O)c1[nH]c2ccc(OC)cc2c1C,-7%,1%,i,8%,i,13%
Cc1ccc(S(=O)(=O)N2CCCCC2)cc1C(=O)N(C)CC(=O)Nc1ccc(Cl)c(C(F)(F)F)c1,10%,?,?,3%,?,23µM*
CC(C)(C)N(Cc1ccccc1)C(=O)COC(=O)c1ccc(S(=O)(=O)N2CCOCC2)cc1,4%,-5%,/,0%,/,-2%
Cc1ccsc1/C=N/Nc1nc2ccccc2s1,?,-3%,i,-26%,i,0%
Cc1ccc(C)c(S(=O)(=O)Nc2ccc(S(=O)(=O)Nc3ncccn3)cc2)c1,-7%,-5%,i,-2%,i,1%
CCOCCCn1c(=N)c(C(=O)NCc2ccccc2)cc2c(=O)n3ccccc3nc21,/,/,i,/,i,/
CC[C@]12c3[nH]c4ccc(OC)cc4c3CCN1C(=O)C(CC(=O)NCC13CC4CC(CC(C4)C1)C3)C[C@@H]2C(=O)N1CCN(C(=O)c2ccco2)CC1 (stereo not given in full),-29%,?,i,?,i,?
Cc1cccc(N=C2NN=C(c3c(C)[nH]c4ccccc34)CS2)c1,?,?,?,18µM*,i,15µM*

# Screening results: PubChem BioAssay, National Center for Advancing Translational Sciences (NCATS)
